Results: PubChem BioAssay AID602292 (National Center for Advancing Translational Sciences (NCATS), 2012)
Screen size: about 1,300 compounds; about 380 (29%) were called active. Roughly 37% stayed inconclusive and do not appear here. Calls come from the whole dose curve; as a rule, active = well fitted inhibition curve with a large enough effect; inconclusive = small, poorly fitted or top-dose-only effect; inactive = flat fitted curve, though single readings scatter. The list shows a part of the results. Entries that show only a call come without a potency.

Target: Thyrotropin receptor (Homo sapiens) (UniProt P16473)
Sequence (P16473 whole entry, looked up): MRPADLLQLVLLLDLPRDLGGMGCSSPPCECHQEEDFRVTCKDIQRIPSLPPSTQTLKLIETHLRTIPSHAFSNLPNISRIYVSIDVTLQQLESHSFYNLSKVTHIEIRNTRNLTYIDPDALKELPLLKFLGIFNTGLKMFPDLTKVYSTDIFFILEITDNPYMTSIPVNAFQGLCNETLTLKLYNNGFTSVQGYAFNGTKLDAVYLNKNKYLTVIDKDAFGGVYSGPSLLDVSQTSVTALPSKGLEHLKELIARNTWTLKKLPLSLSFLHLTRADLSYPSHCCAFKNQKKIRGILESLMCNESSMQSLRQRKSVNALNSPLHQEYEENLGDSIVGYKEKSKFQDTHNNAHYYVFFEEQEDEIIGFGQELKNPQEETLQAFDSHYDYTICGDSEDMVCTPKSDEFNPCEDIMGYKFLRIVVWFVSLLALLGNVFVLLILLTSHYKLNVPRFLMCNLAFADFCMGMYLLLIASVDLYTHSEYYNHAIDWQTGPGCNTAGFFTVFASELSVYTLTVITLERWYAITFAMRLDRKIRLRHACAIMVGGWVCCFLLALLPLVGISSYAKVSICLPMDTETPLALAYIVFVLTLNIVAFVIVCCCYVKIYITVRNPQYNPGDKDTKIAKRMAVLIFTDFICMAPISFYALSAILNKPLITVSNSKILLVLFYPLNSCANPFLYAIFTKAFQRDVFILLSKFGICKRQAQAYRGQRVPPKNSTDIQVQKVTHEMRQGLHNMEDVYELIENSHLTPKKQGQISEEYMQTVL
Assay: qHTS for antagonists of the Thyroid Stimulation Hormone Receptor: Hit Validation in Primary Screen; note: nearly all actives have a fitted effect of over 80% in size
Settings: TSHR-expressing cells, cAMP antagonist mode; series mostly up to 58 µM
In short: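 TSHR-expressing cells were pretreated with compound, then stimulated with TSH at EC80 (4nM final) for 2 hours at 37 deg C. Cellular cAMP measured by competitive HTRF (anti-cAMP cryptate, cAMP-d2) after 30 min at room temperature.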
Potency is the fitted concentration of half-maximal effect.

| SMILES | Potency |
| --- | --- |
| CCC(C)NC(=O)CN1C(=O)CSc2ccc(S(=O)(=O)N3CCCC3)cc21 (stereo not drawn) | inactive |
| Cc1ccc(NC(=O)c2ccccc2NS(=O)(=O)c2ccc(F)cc2)cc1S(=O)(=O)N1CCCCC1 | 3.79 µM (active) |
| O=C(CSc1ccc(F)cc1)N1CCC(c2nc3ccccc3s2)CC1 | 37.9 µM (active) |
| CC1=C(C(=O)OC(C)(C)C)C(c2ccc3ccccc3c2)NC(=O)N1C (stereo not drawn) | inactive |
| COc1ccc(-c2csc(NC(=O)c3ccccc3NS(=O)(=O)c3ccc(C)cc3)n2)cc1 | 3.38 µM (active) |
| CC(C)CC(=O)NC(NC(=S)Nc1sc2c(c1C#N)CCCC2)C(Cl)(Cl)Cl (stereo not drawn) | 23.9 µM (active) |
| O=C(NCCc1ccccc1)c1cccnc1N1CCCCCC1 | inactive |
| COCC(C)NC(=O)C1c2ccccc2Oc2ccccc21 (stereo not drawn) | inactive |
| Nc1c(C(=O)NCc2ccc3c(c2)OCO3)nnn1CC(=O)Nc1ccc(Br)cc1 | inactive |
| CCOC(=O)C1C(c2cc(OC)c(OC)c(OC)c2)NC(=S)NC1(O)C(F)(F)F (stereo not drawn) | inactive |
| CCn1nc(C)c(NC(=O)/C=C/c2ccc(OC)c(COc3ccc(Br)cc3)c2)c1C | inactive |
| Cc1ccc(Sc2ncccc2NC(=O)c2ccccc2Cl)cc1 | inactive |
| COc1ccc(Br)cc1/C=N/NC(=O)CN1CCCCC1 | inactive |
| O=C1CSc2nc3ccccc3n21 | inactive |
| O=S(=O)(Nc1ccc(O)c(Sc2nc3ccccc3s2)c1)c1cccc2ccccc12 | 37.9 µM (active) |
| Cc1c(N=Nc2c(-c3ccc([N+](=O)[O-])cc3)[nH]n(C(N)=S)c2=O)cccc1[N+](=O)[O-] | 3.79 µM (active) |
| C=CC(C)(C)c1c2occc2c(O)c2ccc(=O)oc12 | 16.9 µM (active) |
| CCOC(=O)c1cccc(OCC(O)CNCCOc2ccccc2F)c1 (stereo not drawn) | inactive |
| O=C(CSc1n[nH]c(=O)n1C1CC1)c1ccc2c(c1)OCCO2 | inactive |
| CCOc1ccc(CCNC(=O)c2ccc3c(=O)[nH]c4c(C(=O)NC(C)C)sc(=S)n4c3c2)cc1 | 6.01 µM (active) |
| Nc1nc(SCC(=O)NCC2CCCO2)[nH]c(=O)c1NC(=O)c1ccc(F)c(F)c1 (stereo not drawn) | inactive |

| SMILES | Potency |
| --- | --- |
| CCn1nc(C)cc1-c1nnc(Sc2ncc([N+](=O)[O-])s2)n1C | 15.1 µM (active) |
| Cc1ccc(OCc2cc(C(=O)NCC3COCCO3)no2)cc1C (stereo not drawn) | inactive |
| CC(NC(=O)/C(C#N)=C/c1ccc([N+](=O)[O-])o1)c1ccccc1 (stereo not drawn) | 30.1 µM (active) |
| Cc1nn(S(=O)(=O)c2ccc(F)cc2)c(C)c1S(=O)(=O)N1CCOCC1 | inactive |
| Cc1ccc(NC(=S)c2nc3ccccc3s2)cc1 | inactive |
| NS(=O)(=O)c1ccc(CNC(=O)CCS(=O)(=O)Cc2ccccc2)cc1 | inactive |
| CC1CCN(Cc2c(C(=O)N/N=C/c3cc(Cl)ccc3O)nnn2-c2nonc2N)CC1 | inactive |
| Oc1c(Cl)cc(Cl)c(Cl)c1Cc1c(O)c(Cl)cc(Cl)c1Cl | 2.13 µM (active) |
| Cc1nc2ccccc2n1CC(=O)N/N=C\C=C\c1ccccc1 | inactive |
| COc1ccc(-n2nc(C(=O)NCC(=O)Nc3cc(OC)c(OC)c(OC)c3)c3ccccc3c2=O)cc1OC | inactive |
| Brc1ccc(-c2nnc(-c3cccc(Br)c3)o2)cc1 | inactive |
| COc1ccc(/C=C/C(=O)c2ccc(NS(=O)(=O)c3ccc(C)cc3)cc2)cc1O | 23.9 µM (active) |
| O=C(Nc1ccc(Cl)cc1)c1cc2c(cc1O)[nH]c1ccccc12 | 3.01 µM (active) |
| CCOc1ccc2nc(NC(=O)c3ccc(OCC4CCCO4)cc3)sc2c1 (stereo not drawn) | 30.1 µM (active) |
| Clc1ccc2c(c1)-c1nnc(Br)n1-c1ccccc1S2 | 26.9 µM (active) |
| O=C(c1ccc2c(c1)N(Cc1ccccc1)C(=O)c1ccccc1S2)N1CCCC1 | inactive |
| CC(=O)N/N=C\c1ccccc1OC/C=C/c1ccccc1 | inactive |
| O=C(COCc1cc(-c2cccs2)on1)NC1CCCCC1 | inactive |
| Cc1c(Nc2cc(Cl)c3nonc3c2[N+](=O)[O-])c(=O)n(-c2ccccc2)n1C | 26.9 µM (active) |
| CCn1c(=S)sc2c(=O)n(CC(=O)Nc3ccccc3OC)c(C)nc21 | inactive |
| Cc1cccc2c1-c1sc(C(=O)NCCCN3CCCC(C)C3)cc1CO2 (stereo not drawn) | inactive |

| SMILES | Potency |
| --- | --- |
| Cc1ccc(Nc2cc(C)nc3ccc(C)cc23)cc1 | inactive |
| O=C(Nc1ccncc1)Nc1cc(Cl)ccc1Cl | inactive |
| CC1(C)CC(O)CC(C)(C)N1CC(O)COCc1ccccc1 (stereo not drawn) | inactive |
| O=C(COc1ccc(Cl)cc1)Nc1nc(-c2cccs2)cs1 | 23.9 µM (active) |
| Cc1cc(C)n(C(=O)/C(C#N)=N/Nc2cc(Cl)cc(Cl)c2)n1 | 4.78 µM (active) |
| CCS(=O)(=O)c1ncc(Cl)c(C(=O)Nc2ccc(S(=O)(=O)N(C)c3ccccc3)cc2)n1 | 19 µM (active) |
| Fc1ccc2[nH]c3c(N4CCN(c5ccccc5)CC4)ncnc3c2c1 | 30.1 µM (active) |
| Cc1ccccc1C(=O)Nc1nnc(SCC(=O)NC2CC2)s1 | inactive |
| COc1ccc(/C=C/C(=O)Nc2nc(C)cc(C)n2)cc1OC | inactive |
| N#Cc1cccc(NC(=O)COC(=O)c2cc(S(=O)(=O)Nc3ccccc3Cl)ccc2O)c1 | 12 µM (active) |
| CSc1ccccc1OCc1cc(C(=O)NC2CCc3ccccc32)no1 (stereo not drawn) | inactive |
| O=C(Nc1nc(-c2ccccc2)cs1)c1ccccc1NS(=O)(=O)c1ccc(F)cc1 | 3.38 µM (active) |
| Cc1cc(C(=O)CSc2nc3ccccc3[nH]2)c(C)n1CC1CCCO1 (stereo not drawn) | 21.3 µM (active) |
| COc1ccc(-c2csc3ncn(Cc4ccccc4)c(=O)c23)cc1 | inactive |
| CCC(=O)NC1=C(Cl)C(=O)C(NC(=O)CC)=C(Cl)C1=O | 30.1 µM (active) |
| O=[N+]([O-])c1ccc(S(=O)(=O)c2ccccc2)nc1 | 37.9 µM (active) |
| COc1ccc(-c2nn(-c3ccccc3)cc2/C=N/NC(=O)c2ccc(Br)o2)cc1 | 9.53 µM (active) |
| COc1cc(C(C(=O)NCc2ccccc2)N(C(=O)c2snc(C(N)=O)c2N)C2CCCC2)cc(OC)c1OC (stereo not drawn) | inactive |
| CC1Cc2ccccc2N1C(=O)COC(=O)/C=C/c1cccc(F)c1 (stereo not drawn) | 30.1 µM (active) |
| COc1ccc(CC(=O)Oc2cc(C)ccc2C)cc1 | inactive |
| O=C(Nc1ccccc1Cl)/C(Cl)=C(\Cl)S(=O)c1ccccc1 (stereo not drawn) | 26.9 µM (active) |
